# Compound activity (PubChem)
# EBI2 block = antagonists of human EBI2 receptor; EBI2 beta-arrestin recruitment, luminescence, 7a,25-OHC stimulated; 0.81% of 360,000 active; P32249; inhibition, % at 5 µM; in the data active means inhibition above about 38%;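 further: enzyme fragment complementation signal reports receptor beta-arrestin coupling in cells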
# SENP8 block-1 = blocks the human protease SENP8 | inhibition, % at 10 µM | 1.2% of 330,000 active | AID 2540 | Q96LD8 | purified SENP8, Z-RLRGG-aminoluciferin cleavage, luminescence; in the data active means inhibition above about 50%
# Target sequence (Q96LD8 whole entry, looked up): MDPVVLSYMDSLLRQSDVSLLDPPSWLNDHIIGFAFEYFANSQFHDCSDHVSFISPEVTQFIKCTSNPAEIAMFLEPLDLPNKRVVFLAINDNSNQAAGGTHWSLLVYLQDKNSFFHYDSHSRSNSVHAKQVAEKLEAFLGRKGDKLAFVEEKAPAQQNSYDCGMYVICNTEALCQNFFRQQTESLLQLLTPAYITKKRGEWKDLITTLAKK
# AHR activator = human AHR activation. P35869. AHR-responsive luciferase reporter cells, luminescence. activation, % at 5 µM. 2.5% of 320,000 active. AID 2796; in the data active means activation above about 47%
# SENP6 block = blocks the human protease SENP6. Q9GZR1. Recombinant SENP6 catalytic domain, aminoluciferin luminescence. inhibition, % at 10 µM. 1.8% of 330,000 active;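 active means inhibition above about 50% at the single tested dose, limit read from the data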
# SENP8 block-2 = inhibitors of human SENP8 protease. recombinant SENP8, Nedd8 substrate fluorescence. Q96LD8. inhibition, % at 20 µM. 0.64% of 360,000 active; in the data active means inhibition mostly above about 40%, no sharp cut-off; inactive means mostly below about 27%
# SENP7 inh = blocks the human protease SENP7 | Q9BQF6 | recombinant SENP7, Z-RLRGG-aminoluciferin luminescence, 40 min | inhibition, % at 5 µM | 1.5% of 330,000 active | AID 434973;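 active means inhibition above about 50% at the single test dose, limit read from the data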
# EBI2 antag conf = EBI2 (human) antagonism, single concentration confirmation; shares compounds with EBI2 block; EBI2 beta-arrestin luminescence, 7a,25-OHC antagonism; inhibition, % at 5 µM; 29% of 2,400 active;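 active means inhibition of at least 50%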
# EBI2 ag = EBI2 agonism counter-screen | shares compounds with EBI2 block | EBI2-expressing cells, agonist mode, luminescence, 60 min; 0% vehicle, 100% 7α,25-dihydroxycholesterol control | activation, % at 5 µM | 2,400 tested, under 10 active;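 active means activation of at least 50%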
# bGal cs = inhibits E. coli beta-galactosidase, counter-screen for EBI2 antagonists; AID 652176; 1% of 2,400 active; purified beta-galactosidase, luminescent Galacton Star, 15 min; shares compounds with EBI2 block; inhibition, % at 5 µM;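 active means replicate-average signal at least 3 plate SD below neutral wells, shown as high inhibition, flagging enzyme-inhibiting false positives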;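 further: higher means stronger loss of beta-gal luminescence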
# Hits are given with their value; i = inactive; nt = no result given. This is a sample that favours compounds with a hit; in the whole collection about 5% have one here.
SMILES,EBI2 block,SENP8 block-1,AHR activator,SENP6 block,SENP8 block-2,SENP7 inh,EBI2 antag conf,EBI2 ag,bGal cs
NC(=O)COc1ccc(C(=O)/C=C2/C(=O)Nc3ccccc32)cc1,i,i,i,i,i,i,nt,nt,nt
CNc1ccccc1,i,i,i,i,i,i,nt,nt,nt
Cc1oc(-c2ccc(Cl)cc2)cc1C(=O)NC1CCN(Cc2ccccc2)CC1,41,i,i,i,i,i,i,i,i
Cn1c(CC(=O)c2ccc(Br)cc2)[n+](C)c2ccccc21,i,i,i,i,i,i,nt,nt,nt
O=C(c1ccc(Cl)c(Cl)c1)c1cnc(Nc2ccccc2)s1,i,i,i,i,i,i,nt,nt,nt
COc1ccc(Br)cc1CN(C)C(C)C(=O)Nc1cc([N+](=O)[O-])ccc1OC (stereo unspecified),40,i,i,i,i,i,i,i,i
Cc1ccc(NC(=O)CSCC(=O)NC2=NCCS2)cc1,i,i,i,i,i,i,nt,nt,nt
COc1ccc(CN(C)C(=O)Cn2cnc3c(NCc4ccccc4)ncnc32)cc1OC,i,nt,nt,nt,i,i,nt,nt,nt
Cc1cc(NC(=O)/C=C/c2ccc(Cl)cc2)no1,i,i,i,i,i,i,nt,nt,nt
O=c1[nH]c(CN2CCN(S(=O)(=O)c3ccc4ccccc4c3)CC2)nc2ccccc12,53,i,i,i,i,i,i,i,i
c1ccc(-c2cc3nc(NCc4ccc5c(c4)OCO5)ccn3n2)cc1,i,nt,nt,nt,i,nt,nt,nt,nt
Cn1c(SCC#N)nnc1-c1cnccn1,i,i,i,i,i,i,nt,nt,nt
Nc1c(Cl)ncnc1N/N=C/c1ccccn1,nt,nt,i,nt,nt,nt,nt,nt,nt
Cc1ccc(NC(=S)Nc2ccc(C(C)C)cc2)cc1S(=O)(=O)N1CCCCCC1,50,i,i,i,i,i,51,i,i
NS(=O)(=O)c1ccc(N/N=C/c2ccc(O)cc2O)c([N+](=O)[O-])c1,43,i,i,i,54,i,i,i,i
S=C1NC[C@H](CC2CCCCC2)N1CCc1cccc2ccccc12,51,i,i,i,i,i,i,i,i
COC(=O)C(CO)Nc1ncnc2onc(-c3ccc(F)cc3)c12 (stereo unspecified),i,i,i,i,i,i,nt,nt,nt
Cn1nnc2c(sc3nc(N4CCOCC4)c4c(c32)CCCC4)c1=O,49,i,i,i,i,i,i,i,i
Cc1ccc(OCC(=O)NNC(=O)CSc2ncnc3sc(C)c(C)c23)cc1,66,i,i,i,i,i,i,i,i
O=c1[nH]c(CN2CCN(S(=O)(=O)/C=C/c3ccccc3)CC2)nc2cc(Cl)ccc12,71,i,i,i,i,i,i,i,i
O=C(NCCOc1ccccc1)C(c1ccccc1)c1ccccc1,53,i,i,i,i,i,i,i,i
COc1ccc(NC(=S)Nc2cc(C(F)(F)F)ccc2F)cc1,43,i,i,i,i,i,i,i,i
Nc1nc(=O)n(C2CCCCO2)cc1Br (stereo unspecified),i,nt,nt,nt,i,nt,nt,nt,nt
Cn1cccc1/C=C(/C#N)C(N)=S,i,i,i,i,i,i,nt,nt,nt
COc1ccc(OCCNC(=O)C(c2ccccc2)c2ccccc2)cc1,85,i,i,i,i,i,52,i,i
CN1c2ccccc2N(C)C1(C)c1cccc2ccccc12,i,i,i,i,i,i,nt,nt,nt
COc1cccc(Nc2nc(-c3sc(C)nc3C)cs2)c1,48,i,i,i,i,i,59,i,i
CC(C)c1ccc(NC(=S)Nc2ccc3cn[nH]c3c2)cc1,50,i,i,i,i,i,i,i,i
